Data reported in article PMC7862700, “An all-to-all approach to the identification of sequence-specific readers for epigenetic DNA modifications on cytosine”.

Assays:
Test in all cases: DAPPL (digital affinity profiling via proximity ligation, sequencing); 10 mM Tris-HCl pH 7.5, 50 mM NaCl, 1 mM DTT, 4% glycerol, room temperature, 30 min; GST-TFs on glutathione beads, 16-mer random dsDNA library, 0.1% formaldehyde crosslink after washing; high values mean tight binding
Settings in all cases: protein: recombinant; tags: N-terminal GST; dsDNA, one strand shown
[1] = target: T1, FLI1 (Homo sapiens, UniProt Q01543 1-452)
T1 sequence: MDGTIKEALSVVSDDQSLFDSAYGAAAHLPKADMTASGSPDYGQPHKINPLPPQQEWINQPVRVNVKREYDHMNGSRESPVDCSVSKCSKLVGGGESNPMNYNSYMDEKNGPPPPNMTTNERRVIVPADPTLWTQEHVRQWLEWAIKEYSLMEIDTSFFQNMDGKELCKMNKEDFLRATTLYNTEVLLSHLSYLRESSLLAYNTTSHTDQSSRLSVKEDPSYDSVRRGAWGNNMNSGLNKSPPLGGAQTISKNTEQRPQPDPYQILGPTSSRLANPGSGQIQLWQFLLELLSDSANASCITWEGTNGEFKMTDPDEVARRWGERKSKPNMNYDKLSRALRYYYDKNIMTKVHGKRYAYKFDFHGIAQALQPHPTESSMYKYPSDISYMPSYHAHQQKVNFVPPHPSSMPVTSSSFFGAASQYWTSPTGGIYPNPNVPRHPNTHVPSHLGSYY
Outline: (§1)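 Human transcription factors fused to GST were expressed in yeast, captured on glutathione beads, given DNA barcodes and pooled with a GST-only negative control. Pools were incubated with 200 nmole of a 16-mer random double-stranded DNA library in Tris/NaCl/DTT/glycerol buffer at room temperature for 30 min. They were then washed, crosslinked with 0.1% formaldehyde, proximity-ligated (BsaI/T4 ligase, 1 h, 37 °C), PCR-amplified and sequenced on an Illumina NextSeq500. Binding signal is each 6-mer's read frequency for a factor divided by its frequency for the GST control.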

[2] = target: T2, ELK1 (Homo sapiens, UniProt P19419 1-428)
T2 sequence: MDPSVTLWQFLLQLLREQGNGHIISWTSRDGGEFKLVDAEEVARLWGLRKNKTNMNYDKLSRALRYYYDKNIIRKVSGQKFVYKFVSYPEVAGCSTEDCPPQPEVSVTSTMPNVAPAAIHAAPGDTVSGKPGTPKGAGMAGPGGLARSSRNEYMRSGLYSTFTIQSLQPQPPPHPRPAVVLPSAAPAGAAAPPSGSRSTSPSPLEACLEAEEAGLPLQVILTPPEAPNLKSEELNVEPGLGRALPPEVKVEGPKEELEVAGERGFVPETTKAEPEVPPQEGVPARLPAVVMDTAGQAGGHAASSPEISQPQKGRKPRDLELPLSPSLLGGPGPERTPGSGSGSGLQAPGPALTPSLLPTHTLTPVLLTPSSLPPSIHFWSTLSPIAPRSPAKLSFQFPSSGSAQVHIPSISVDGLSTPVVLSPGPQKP
Outline: as §1

[3] = target: T3, GABPA (Homo sapiens, UniProt Q06546 1-454)
T3 sequence: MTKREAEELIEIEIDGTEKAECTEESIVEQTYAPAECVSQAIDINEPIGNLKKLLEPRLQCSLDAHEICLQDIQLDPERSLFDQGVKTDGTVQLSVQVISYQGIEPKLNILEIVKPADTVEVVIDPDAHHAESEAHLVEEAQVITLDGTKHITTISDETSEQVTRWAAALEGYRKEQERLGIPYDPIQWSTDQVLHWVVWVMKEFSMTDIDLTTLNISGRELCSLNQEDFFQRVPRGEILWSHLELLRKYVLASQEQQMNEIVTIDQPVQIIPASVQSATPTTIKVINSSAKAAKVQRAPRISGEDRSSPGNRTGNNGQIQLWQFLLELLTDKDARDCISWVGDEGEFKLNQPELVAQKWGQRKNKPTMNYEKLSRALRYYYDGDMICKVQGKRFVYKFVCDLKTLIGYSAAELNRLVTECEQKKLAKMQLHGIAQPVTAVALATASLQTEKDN
Outline: as §1

[4] = target: T4, ERG (Homo sapiens, UniProt P11308 1-479)
T4 sequence: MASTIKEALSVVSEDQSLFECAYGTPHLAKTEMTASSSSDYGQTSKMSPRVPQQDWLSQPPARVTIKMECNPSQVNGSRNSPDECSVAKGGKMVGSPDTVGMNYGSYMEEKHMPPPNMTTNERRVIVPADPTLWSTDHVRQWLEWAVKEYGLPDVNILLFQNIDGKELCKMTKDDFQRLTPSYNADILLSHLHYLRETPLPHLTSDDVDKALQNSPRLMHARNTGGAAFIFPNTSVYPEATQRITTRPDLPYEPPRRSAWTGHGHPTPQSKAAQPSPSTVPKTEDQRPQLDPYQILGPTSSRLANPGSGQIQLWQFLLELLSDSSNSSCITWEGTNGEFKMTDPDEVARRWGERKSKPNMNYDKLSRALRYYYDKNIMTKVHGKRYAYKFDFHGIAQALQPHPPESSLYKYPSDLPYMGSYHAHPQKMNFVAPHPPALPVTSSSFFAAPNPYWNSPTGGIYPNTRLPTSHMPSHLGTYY
Outline: as §1

[5] = target: ELF1 (Homo sapiens, UniProt P32519 1-619)
Sequence of ELF1 (P32519 whole entry): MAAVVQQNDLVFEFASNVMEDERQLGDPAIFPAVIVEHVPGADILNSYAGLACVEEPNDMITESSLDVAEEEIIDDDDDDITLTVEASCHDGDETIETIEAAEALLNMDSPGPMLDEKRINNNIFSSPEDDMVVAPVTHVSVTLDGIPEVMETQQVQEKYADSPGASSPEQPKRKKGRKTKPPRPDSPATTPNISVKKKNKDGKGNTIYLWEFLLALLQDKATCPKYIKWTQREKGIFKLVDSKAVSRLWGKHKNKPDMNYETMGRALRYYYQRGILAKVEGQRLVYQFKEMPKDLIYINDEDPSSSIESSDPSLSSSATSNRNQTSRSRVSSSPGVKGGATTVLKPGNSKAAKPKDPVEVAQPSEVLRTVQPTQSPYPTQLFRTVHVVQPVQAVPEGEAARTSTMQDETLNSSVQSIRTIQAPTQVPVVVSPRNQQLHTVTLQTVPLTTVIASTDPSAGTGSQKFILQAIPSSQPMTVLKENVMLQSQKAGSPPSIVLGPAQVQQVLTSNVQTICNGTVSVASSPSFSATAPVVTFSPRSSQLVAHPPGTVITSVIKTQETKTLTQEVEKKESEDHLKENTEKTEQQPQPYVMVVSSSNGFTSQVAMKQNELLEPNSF
Outline: as §1

[6] = target: T5, EHF (Homo sapiens, UniProt Q9NZC4 1-300)
T5 sequence: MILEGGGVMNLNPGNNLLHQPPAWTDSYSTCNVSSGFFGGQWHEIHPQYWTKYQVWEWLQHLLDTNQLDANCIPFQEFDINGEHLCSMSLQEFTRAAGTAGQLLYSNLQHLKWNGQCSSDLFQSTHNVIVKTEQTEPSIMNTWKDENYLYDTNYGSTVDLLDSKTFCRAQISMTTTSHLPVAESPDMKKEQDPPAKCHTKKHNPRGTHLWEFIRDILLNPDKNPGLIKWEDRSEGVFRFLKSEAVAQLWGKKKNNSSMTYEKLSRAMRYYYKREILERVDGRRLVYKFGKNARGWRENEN
Outline: as §1

[7] = target: SPI1 (Homo sapiens, UniProt P17947 1-270)
Outline: as §1

[8] = target: SPIB (Homo sapiens, UniProt Q01892 1-262)
Sequence of SPIB (Q01892 whole entry): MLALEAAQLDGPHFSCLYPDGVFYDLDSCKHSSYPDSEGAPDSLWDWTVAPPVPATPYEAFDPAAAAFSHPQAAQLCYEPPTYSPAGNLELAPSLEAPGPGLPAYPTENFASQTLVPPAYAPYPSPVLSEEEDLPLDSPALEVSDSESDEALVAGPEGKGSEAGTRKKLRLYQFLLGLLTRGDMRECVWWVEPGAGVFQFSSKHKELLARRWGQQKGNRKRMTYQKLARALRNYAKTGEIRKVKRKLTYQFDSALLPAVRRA
Outline: as §1

[9] = target: T6, ELK3 (Homo sapiens, UniProt P41970 1-407)
T6 sequence: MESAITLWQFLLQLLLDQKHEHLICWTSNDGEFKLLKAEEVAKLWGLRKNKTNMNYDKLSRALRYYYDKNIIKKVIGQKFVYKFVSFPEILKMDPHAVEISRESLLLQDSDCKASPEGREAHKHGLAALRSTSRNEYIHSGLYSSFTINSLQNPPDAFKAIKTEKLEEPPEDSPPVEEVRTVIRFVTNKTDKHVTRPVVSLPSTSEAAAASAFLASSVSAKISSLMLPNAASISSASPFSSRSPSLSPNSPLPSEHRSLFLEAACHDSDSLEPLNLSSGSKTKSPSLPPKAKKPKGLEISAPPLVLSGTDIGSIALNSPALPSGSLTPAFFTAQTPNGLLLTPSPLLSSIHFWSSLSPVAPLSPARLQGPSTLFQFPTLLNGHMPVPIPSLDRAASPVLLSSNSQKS
Outline: as §1

Sequence | binding signal [1] | binding signal [2] | binding signal [3] | binding signal [4] | binding signal [5] | binding signal [6] | binding signal [7] | binding signal [8] | binding signal [9]
ATGATC | 1.2 fold enrichment (6-mer frequency, TF over GST control) | 1.17 fold enrichment (6-mer frequency, TF over GST control) | 1.3 fold enrichment (6-mer frequency, TF over GST control) | 1.1 fold enrichment (6-mer frequency, TF over GST control) | 1.22 fold enrichment (6-mer frequency, TF over GST control) | 1.28 fold enrichment (6-mer frequency, TF over GST control) | 1.15 fold enrichment (6-mer frequency, TF over GST control) | 1.18 fold enrichment (6-mer frequency, TF over GST control) | 1.31 fold enrichment (6-mer frequency, TF over GST control)
ACCGCT | 1.09 fold enrichment (6-mer frequency, TF over GST control) | 1.12 fold enrichment (6-mer frequency, TF over GST control) | 1.14 fold enrichment (6-mer frequency, TF over GST control) | 1.1 fold enrichment (6-mer frequency, TF over GST control) | 1.07 fold enrichment (6-mer frequency, TF over GST control) | 1.09 fold enrichment (6-mer frequency, TF over GST control) | 1.03 fold enrichment (6-mer frequency, TF over GST control) | 1.15 fold enrichment (6-mer frequency, TF over GST control) | 1.05 fold enrichment (6-mer frequency, TF over GST control)
CTTGTT | 1.2 fold enrichment (6-mer frequency, TF over GST control) | 1.18 fold enrichment (6-mer frequency, TF over GST control) | 1.15 fold enrichment (6-mer frequency, TF over GST control) | 1.26 fold enrichment (6-mer frequency, TF over GST control) | 1.21 fold enrichment (6-mer frequency, TF over GST control) | 1.31 fold enrichment (6-mer frequency, TF over GST control) | 1.25 fold enrichment (6-mer frequency, TF over GST control) | 1.29 fold enrichment (6-mer frequency, TF over GST control) | 1.3 fold enrichment (6-mer frequency, TF over GST control)
CTCGGC | 1.47 fold enrichment (6-mer frequency, TF over GST control) | 1.33 fold enrichment (6-mer frequency, TF over GST control) | 1.39 fold enrichment (6-mer frequency, TF over GST control) | 1.26 fold enrichment (6-mer frequency, TF over GST control) | 1.38 fold enrichment (6-mer frequency, TF over GST control) | 1.52 fold enrichment (6-mer frequency, TF over GST control) | 1.45 fold enrichment (6-mer frequency, TF over GST control) | 1.27 fold enrichment (6-mer frequency, TF over GST control) | 1.39 fold enrichment (6-mer frequency, TF over GST control)
